A number with no mark means an inactive call. No rule for the calls is given here.

The test system of the assay is Aerobactin synthetase IucA (Klebsiella pneumoniae hvKP1). Kind of assay: Biochemical IucA enzyme inhibition primary screen of the Spectrum library (AID 1346200).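 Also: 100% = wells without compound and 0% = wells lacking enzyme.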 The following applies: malachite green pyrophosphate, A620, at 8 µM, hits give low values.
As to `C/C=C(\C)C(=O)O[C@@H]1c2c(ccc3ccc(=O)oc23)OC(C)(C)[C@@H]1OC(C)=O`, the activity remaining is 87%.

As for `Cc1c(NC(=O)c2cccnc2)c(=O)n(-c2ccccc2)n1C`, the activity remaining is 85.4%.

On to `NC(=O)c1ccc([N+](=O)[O-])cc1Cl`, for which the activity remaining was 107%.

In the case of `CC1(C)S[C@@H]2[C@H](NC(=O)[C@H](C(=O)O)c3cccs3)C(=O)N2[C@H]1C(=O)O`, the activity remaining is 102%.

`COc1c(O)cccc1O`: the activity remaining is 87.7%.

Regarding `CN(C)CC/C=C1\c2ccccc2Sc2ccc(Cl)cc21`, the activity remaining is 110%.

`COc1ccc2c(C)cc(=O)oc2c1`: the activity remaining was 92.2%.

`CN(C)CCOc1ccc(/C(=C(/CCCl)c2ccccc2)c2ccccc2)cc1`: the activity remaining is 112%.

Turning to `C=CCCCCCCCCC(=O)O`, the activity remaining is 111%.

With `COc1ccc(-c2coc3cc(O)ccc3c2=O)c(OC)c1`, the activity remaining was 111%.

Regarding `O=C(O)CCCCC1CCSS1` (centres undefined), the activity remaining is 103%.

On to `O=c1[nH]cnc2nc[nH]c12`, for which the activity remaining is 89.8%.

With `C=C(C)[C@H]1CC=C(C(=O)O)CC1`, the activity remaining is 120%.

Take `C[n+]1c2cc(N)ccc2cc2ccc(N)cc21`: the activity remaining was 111%.

As to `CC(C)CCCC(C)C1CCC2C3CC[C@H]4C[C@@H](O)CC[C@]4(C)C3CC[C@]12C` (some centres undefined), the activity remaining is 109%.

On to `CC(=O)N(O)CCCCCNC(=O)CCC(=O)N(O)CCCCCNC(=O)CCC(=O)N(O)CCCCCN`, for which the activity remaining is 117%.

For the compound `CN1CCc2c(c3ccccc3n2Cc2ccccc2)C1`, the activity remaining is 116%.

Take `O=C(NCO)c1cccnc1`: the activity remaining is 113%.

Regarding `C[C@H]1COC2=C1C(=O)C(=O)c1c2ccc2c1CCCC2(C)C`, the activity remaining was 106%.

As to `O=C(O[C@@H]1Cc2c(O)cc(O)cc2O[C@@H]1c1ccc(O)c(O)c1)c1cc(O)c(O)c(O)c1`, the activity remaining was 107%.

As for `O=c1c(O)c(-c2ccc(O)c(O)c2)oc2cc(O)ccc12`, the activity remaining was 101%.

Turning to `CC1(C)C(=O)[C@@H]2C[C@@]3(O)C4=CC(=O)O[C@@H](c5ccoc5)[C@]4(C)CCC3C(C)(C2=O)[C@H]1CC(=O)O` (some centres undefined), the activity remaining was 98.2%.

Turning to `COc1c2ccoc2cc2oc(C)cc(=O)c12`, the activity remaining was 108%.

In the case of `CC(=O)O[C@@H]1C[C@@]23C[C@@]24CC[C@H](O[C@@H]2OC[C@@H](O)[C@H](O)[C@H]2O)C(C)(C)C4CCC3[C@]2(C)C[C@@H]3OC4(C[C@@H](C)[C@@H]3[C@@]12C)O[C@H](O)[C@]1(C)O[C@H]41` (some centres undefined), the activity remaining is 87.7%.

For the compound `COc1c(OC)c2occc2c2oc(=O)ccc12`, the activity remaining was 122%.

With `CC(=O)CC(c1ccccc1)c1c(O)c2ccccc2oc1=O` (centres undefined), the activity remaining was 118%.

As for `CC1CC2C3CCC4=CC(=O)C=C[C@]4(C)[C@@]3(F)[C@@H](O)C[C@]2(C)[C@@]1(O)C(=O)CO` (some centres undefined), the activity remaining was 117%.

Consider `C[C@@H]1CC[C@@]23CCC4(C)[C@@](C=CC5[C@@]6(C)CCC(=O)C(C)(C)C6CC[C@]54C)(OC2=O)C3[C@H]1C` (some centres undefined), for which the activity remaining was 112%.

`COC(=O)C[C@@H]1C2(C)C(=O)[C@@H](CC3C2CC[C@]2(C)C3CC(=O)O[C@H]2c2ccoc2)[C@H](OC(C)=O)C1(C)C` (some centres undefined): the activity remaining is 109%.

Regarding `NC(=O)NC(=O)Cc1ccccc1`, the activity remaining was 93%.

In the case of `C[C@H](CCC(=O)O)[C@H]1CCC2C3C(CC[C@@]21C)[C@@]1(C)CC[C@@H](O)C[C@H]1C[C@H]3O` (some centres undefined), the activity remaining was 101%.

`CCCCCCCCCCCCCCCC(=O)OC/C=C(C)/C=C/C=C(C)/C=C/C1=C(C)CCCC1(C)C`: the activity remaining is 89%.

Consider `CC(CCC(=O)O)[C@H]1CCC2C3C(C[C@H](O)[C@@]21C)[C@@]1(C)CC[C@@H](O)C[C@H]1C[C@H]3O` (some centres undefined), for which the activity remaining is 99.6%.

As for `CC(CCC(=O)O)[C@H]1CCC2C3CC[C@@H]4C[C@H](O)CC[C@]4(C)C3CC[C@@]21C` (some centres undefined), the activity remaining was 91.8%.

With `CN1CCc2cccc3c2C1Cc1ccc(O)c(O)c1-3` (centres undefined), the activity remaining is 87.4%.

With `COc1ccc(C(=O)CC(=O)O)c2c1C=CC(C)(C)O2`, the activity remaining was 108%.

For the compound `CC(=O)c1ccc2c(c1)N(CCCN(C)C)c1ccccc1S2`, the activity remaining is 104%.

On to `CC(=O)Oc1cccc(C(=O)O)c1OC(C)=O`, for which the activity remaining was 120%.

Regarding `NC(=NCCCCCCN=C(N)/N=C(\N)Nc1ccc(Cl)cc1)/N=C(\N)Nc1ccc(Cl)cc1`, the activity remaining is 95.5%.
